“And” between values parts separate entries of the source, which are not always exact repeats. Equal values may be shown once. Records with an inconclusive call do not appear. Some compounds were tested as several samples or in several runs, with calls that do not always agree. The source made the active and inactive calls. How the source made its calls, unless noted: active means hit-call score of the fitted dose curve at least 0.9, where 1 is the maximum; inactive means score below 0.9. Peptide text beside a SMILES is read from it.

As usually defined, the AC50 is the concentration giving half of the maximal activity seen.

Experiment [1] is described as follows: CCTE_Shafer_MEA_acute_LDH: CCTE's Lactate Dehydrogenase Assay for Cytotoxicity in the Neural Acute Assay, Shafer Lab (AID 2284086; active means hit-call score of the fitted dose curve at least 0.9, where 1 is the maximum;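 further: active means LDH release rises above DMSO vehicle level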). The method in brief: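 Medium collected from MEA wells of primary rat cortical cultures (DIV 13 or 15) immediately after 40 min chemical exposure is assayed spectrophotometrically for lactate dehydrogenase activity. Endpoint fitted in positive direction versus DMSO.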

Experiment [2] in a line: CCTE_Shafer_MEA_acute_AB: CCTE's Alamar Blue Assay for Cytotoxicity in the Neural Acute Assay, Shafer Lab (AID 2284069; active means hit-call score of the fitted dose curve at least 0.9, where 1 is the maximum;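 further: active compounds lower the viability signal compared with DMSO wells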). The method in brief:
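Read-out: resazurin fluorescence (ex 544, em 590 nm) after CTB reagent at 1:6 dilution in fresh media. Cells: primary rat cortical neuron networks, DIV 13 or 15, chemically exposed on MEA plates; DMSO as negative control/baseline.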

Experiment [3] can be described thus: CCTE_Shafer_MEA_dev_AB: CCTE's Alamar Blue Assay for Cytotoxicity in the Neural Network Formation Assay, Shafer Lab (AID 2284083; active means hit-call score of the fitted dose curve at least 0.9, where 1 is the maximum;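 further: resazurin reduction fluorescence as viability of cultured neurons; twelve days of exposure from plating with re-dosing on DIV 5 and 9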). Put shortly:
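Rat cortical primary cultures, 1.5 x 10^5 cells/well on MEA; continuous compound exposure over 12 days of network development, re-dosed with full medium change DIV 5 and 9. Alamar Blue fluorescence; loss of signal = cytotoxicity vs DMSO baseline.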
Background: The colour change of resazurin is a common sign of viable cells or microbes.

Experiment [4] is described as follows: CCTE_Shafer_MEA_dev_mutual_information_norm: CCTE's Neural Network Formation Assay for Mutual Information Normalization, Shafer Lab (AID 2284091).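 On AC50: mutual information between electrodes summarised as area under curve across four recording days; potency is for a decrease in mutual information relative to DMSO.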 The method in brief: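 Neurons from rat cortex were seeded at 1.5 x 10^5 cells/well onto PEI-coated MEAs in a laminin drop, then exposed to compound from day 0 for twelve days. Network recordings on four days gave mutual information, summarised by AUC relative to DMSO.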

Experiment [5] in a line: CCTE_Shafer_MEA_dev_correlation_coefficient_mean: CCTE's Neural Network Formation Assay for Mean Correlation Coefficient, Shafer Lab (AID 2284093).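 On AC50: well mean pairwise spike train correlation integrated as AUC over recording days 5 to 12; potency fitted for loss of correlation relative to DMSO vehicle wells.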 The method in brief:
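Rat cortical cultures, 1.5 x 10^5 cells/well, dosed from day 0 for 12 days. Spontaneous spikes recorded DIV 5/7/9/12; electrode-pair correlation coefficients averaged, AUC taken. Fit in loss direction vs DMSO.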

The nature of experiment [6]: UKN2_HCS_IMR90_neural_migration: University of Konstanz (UKN) Leist Lab Neural Crest Cell Migration Assay in human induced IMR90 Pluripotent Stem Cells (UKN2) (AID 2284204). The note with it: actives raise or lower the signal. Put shortly:
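Stopper-exclusion migration (cMINC), human iPSC-derived neural crest cells; N2-S + EGF/FGF; compound added 24 h post-stopper removal, 24 h exposure. Readout: calcein-AM/Hoechst 30 min, HCS fluorescence imaging; bidirectional fitting, DMSO baseline.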

The nature of experiment [7]: IUF_NPC1b_proliferation_BrdU_72hr: Leibniz Research Institute for Environmental Medicine (IUF) 72-hour Neural Progenitor Cell Bromodeoxyuridine (BrdU) Proliferation Assay (NPC1b) (AID 2284207). Put shortly: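 Luminescent BrdU ELISA measured DNA synthesis during the last 16 h of a 72 h exposure of primary human neural progenitor spheres grown with EGF and FGF. Signal was fitted relative to DMSO controls.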

Experiment [8] can be described thus: IUF_NPC1a_proliferation_area_72hr: Leibniz Research Institute for Environmental Medicine (IUF) 72-hour Neural Progenitor Cell Proliferation Area Assay (NPC1a) (AID 2284208). The method in brief: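 Read-out: increase in sphere area over 72 h by automated phase-contrast imaging, fitted in positive direction versus DMSO baseline. One hNPC sphere (0.25-0.35 mm) per well in EGF/FGF medium; growth-factor withdrawal served as positive control.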

Experiment [9] is described as follows: IUF_NPC1_viability_72hr: Viability Assessment at 72 hours in the Leibniz Research Institute for Environmental Medicine (IUF) Neural Progenitor Cell Proliferation Assay (NPC1) (AID 2284209). The method in brief:
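Spheres of primary human neural progenitors were plated singly in proliferation medium and treated for 72 h. Mitochondrial reduction of resazurin was then measured by fluorescence and analysed against DMSO controls.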

Experiment [10] can be described thus: CCTE_Mundy_HCI_Cortical_Synap_Neur_Matur_NeuriteSpotCountPerNeuriteLength: CCTE's Synaptogenesis and Neurite Maturation Assay in rat cortical cells for Neurite Spot Count per Neurite Length, Mundy Lab (AID 2284210). The method in brief:
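Read-out: synaptophysin puncta counted along MAP2-stained neurites, normalised to neurite length, by automated high-content imaging. Rat cortical cells; AraC DIV 5; chemical dosing DIV 7; termination DIV 12. DMSO baseline.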

Experiment [11] can be described thus: CCTE_Mundy_HCI_Cortical_Synap_Neur_Matur_BPCount: CCTE's Synaptogenesis and Neurite Maturation Assay in rat cortical cells for Branch Point Count, Mundy Lab (AID 2284211). The method in brief:
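HCI read-out of branch points from MAP2/synaptophysin/Hoechst immunofluorescence; rat cortical cultures, AraC DIV 5, dosing DIV 7, fixed DIV 12; fit in positive direction vs DMSO baseline.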

Experiment [12] is described as follows: CCTE_Mundy_HCI_Cortical_NOG_NeuriteCount: CCTE's Neurite Outgrowth Assay in rat cortical cells for Neurite Count, Mundy Lab (AID 2284212).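 Further: cells fixed about two days after chemical exposure began.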 The method in brief: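 Rat cortical primary cells; compound added 2 h post-plating, 1/10 dilution of working solution. Anti-betaIII-tubulin/AF488 ICC; ArrayScan neurite count vs DMSO.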
Experiment [13] is described as follows: CCTE_Mundy_HCI_Cortical_NOG_NeuriteLength: CCTE's Neurite Outgrowth Assay in rat cortical cells for Neurite Length, Mundy Lab (AID 2284213). Put shortly:
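First, rat primary cortical cells were plated and, 2 h later, given test chemical as a 1/10 dilution. Finally, βIII-tubulin immunostaining enabled automated imaging of neurite length.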

Experiment [14] is described as follows: CCTE_Mundy_HCI_Cortical_Synap_Neur_Matur_NeuriteLength: CCTE's Synaptogenesis and Neurite Maturation Assay in rat cortical cells for Neurite Length, Mundy Lab (AID 2284214). The method in brief:
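Cultures of rat primary cortical cells received chemical at DIV 7 and were fixed at DIV 12, after glial arrest with AraC at DIV 5. Neurite length was measured by automated imaging of MAP2 immunofluorescence.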

The nature of experiment [15]: CCTE_Mundy_HCI_Cortical_Synap_Neur_Matur_NeuriteSpotCountPerNeuron: CCTE's Synaptogenesis and Neurite Maturation Assay in rat cortical cells for Neurite Spot Count per Neuron Count, Mundy Lab (AID 2284215). The method in brief: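 Rat primary cortical cells received AraC at DIV 5, then chemicals with a media change at DIV 7, and were fixed at DIV 12. Synaptophysin puncta on MAP2-stained neurites per neuron were counted by high-content imaging, fitted relative to DMSO.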

A short description of experiment [16]: CCTE_Mundy_HCI_Cortical_Synap_Neur_Matur_SynapseCount: CCTE's Synaptogenesis and Neurite Maturation Assay in rat cortical cells for Synapse Count, Mundy Lab (AID 2284218). The method in brief: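 Cells were plated, allowed 2 hr to attach, treated with AraC at DIV 5, then exposed to chemicals from DIV 7 until DIV 12. After fixation and MAP2/synaptophysin immunolabelling, synapses per neuron were quantified by automated imaging against DMSO.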

Experiment [17] can be described thus: CCTE_Mundy_HCI_Cortical_Synap_Neur_Matur_NeuriteCount: CCTE's Synaptogenesis and Neurite Maturation Assay in rat cortical cells for Neurite Count, Mundy Lab (AID 2284222).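 Further: exposure from day 7 to day 12 in vitro with readout at day 12.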 Put shortly: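 Primary rat cortical cells were plated, treated with AraC at DIV 5, then exposed to chemicals from DIV 7 through DIV 12. After fixation and immunostaining for MAP2 and synaptophysin, imaging quantified neurites, with DMSO as the negative control.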

Experiment [18] is described as follows: CCTE_Mundy_HCI_Cortical_Synap_Neur_Matur_CellBodySpotCount: CCTE's Synaptogenesis and Neurite Maturation Assay in rat cortical cells for Cell Body Spot Count, Mundy Lab (AID 2284223). The method in brief: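 Rat primary cortical cultures received AraC at DIV 5 to arrest glia, were dosed with chemical at DIV 7 with media change, and were fixed at DIV 12 (288.33 h). Synaptophysin puncta on MAP2-positive cell bodies per neuron were counted by high-content imaging versus DMSO.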

The nature of experiment [19]: CCTE_Mundy_HCI_hNP1_Pro_ResponderAvgInten: CCTE's Proliferation Assay in human neuroprogenitor cells, Mundy Lab (AID 2284224; active means hit-call score of the fitted dose curve at least 0.9, where 1 is the maximum;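 further: human neural progenitor cells hNP1 derived from WA09 embryonic stem cells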). The method in brief: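 Proliferation read as average intensity of BrdU-positive cells, imaged at 26.25 h post-dosing: chemical exposure started after 40–44 h culture, BrdU during final 4 h, paraformaldehyde fixation. Positive-direction fit relative to DMSO.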

Experiment [20] is described as follows: TAMU_PeakParms_SingleDonor1434_Chronotropy: Texas A&M University (TAMU) 1.5-hr Human Induced Pluripotent Stem Cell (iPSC)-derived Cardiomyocytes Calcium (Ca+2) Flux Assay for Cardiotoxicity: Chronotropy (changes in peak frequency) (AID 2284217). The conditions noted are these: actives raise or lower the signal. The method in brief:
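iPSC-CMs, donor 1434; 4 conc (0.2–100 uM), 0.5% v/v DMSO, 90 min, 37C/5% CO2; Ca2+ flux fluorescence → peak.freq.avg; peak.freq.avg = 0 dropped; bidirectional fit vs DMSO; EC05 POD.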

On to `CCCCCCCCCCCC(=O)N(C)CC(=O)O`, for which the result in [1] was inactive.

Consider `C1CNCCN1`, for which the compound was classed as inactive in [2].

As for `Oc1ccccc1Cc1ccccc1O`, the result in experiment [1] was inactive.

`CCCCNS(=O)(=O)c1ccccc1`: the outcome in [3], in [4], in [5], in [6], in [8] and in [9] was inactive. In addition, the outcome in [10], in experiment [11], in [12], in experiment [13], in [14] and in experiment [15] was inactive. The call in experiment [16], in [17] and in [18] was inactive. In experiment [7], the concentration at half-maximal activity (AC50) is 11.9 µM (active).

Turning to `c1ccc(Nc2cccc3ccccc23)cc1`, the result in [2] and in experiment [1] was inactive.

On to `C[N+](C)(C)CCCNS(=O)(=O)C(F)(F)C(F)(F)C(F)(F)C(F)(F)C(F)(F)C(F)(F)C(F)(F)C(F)(F)F`, for which the AC50 in experiment [3] is 15 µM (active) and 7.64 µM (active); in experiment [4] it was 906 nM (active) and 914 nM (active); in experiment [5], 4.2 µM (active). For the same compound, the compound was classed as inactive in [5].

Take `CC(CCC(=O)O)(c1ccc(O)cc1)c1ccc(O)cc1`: the result in experiment [2] and in experiment [1] was inactive.

For the compound `O=C(O)C(F)(F)C(F)(F)C(F)(F)C(F)(F)C(=O)O`, in experiment [19], the result was inactive.

As for `Cc1noc(NS(=O)(=O)c2ccc(N)cc2)c1C`, the compound was classed as inactive in experiment [3], in experiment [4], in experiment [5], in experiment [10], in experiment [11] and in experiment [12]. Moreover, the outcome in experiment [13], in experiment [14], in experiment [15], in [16], in experiment [17] and in experiment [18] was inactive.

For the compound `COC(=O)[C@H](Cc1ccccc1)NC(=O)[C@@H](N)CC(=O)O` (H-Asp-Phe-OMe), the compound was classed as inactive in [3], in experiment [1], in [4], in experiment [5], in [10] and in experiment [11]. The compound was called inactive in experiment [12], in experiment [13], in experiment [14], in experiment [15], in experiment [20] and in experiment [16]. Besides, the call in experiment [17], in experiment [18] and in [19] was inactive.

On to `Cc1c(C(=O)c2c[nH]n(C)c2=O)ccc(S(C)(=O)=O)c1C1=NOCC1`, for which the result in [2], in [3], in experiment [1], in [4], in experiment [5] and in [7] was inactive. For the same compound, the result in [8], in [9], in experiment [10], in [11], in [12] and in [13] was inactive. Besides, the outcome in experiment [14], in [15], in experiment [16], in [17] and in experiment [18] was inactive.

For `CCCC(C)C(=O)OCC` (centres undefined), in experiment [1], the compound was classed as inactive.

For the compound `Nc1nc(N)nc(-c2ccccc2)n1`, in [1], the result was inactive.

Regarding `CC(C)C(=O)OCCc1ccccc1`, in experiment [1], the compound was classed as inactive.

As for `Nc1cccc(N)n1`, the call in experiment [2] and in [1] was inactive.

For `CC/C=C\CCOC(=O)c1ccccc1O`, the compound was classed as inactive in experiment [1].

As for `CC1(C)CC(O)CC(C)(C)N1[O]`, the result in experiment [1] was inactive.
